# Results published in PubChem BioAssay AID1159580 (chemical genetic matrix, 2015).
# Several values for one entry are separate records, joined by “and”; a condition that tells them apart may be missing. Equal entries are not always repeated. In all, about 5,500 compounds went through this assay and about 2,000 (36%) were called active. Not shown: some 18% with an inconclusive outcome. Some of the results follow. Values without a mark were called inactive. Rule as the data show it: active = normalized growth mostly below about 0.91 (no sharp cut-off); inconclusive = no clear call, values can overlap the other calls; inactive = mostly above about 0.92.
# Experiment: chemical genetic growth profiling, strain panel (AID 1159580);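 also: tested at 20 µM; growth read once vehicle control cultures reached saturation at 30 °C; 1 = growth at the plate median or of vehicle wells; lower values mean less growth of the strain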
# Conditions: S. cerevisiae deletion strains, growth OD
smiles,measurement,setting,value
CC(=O)Oc1ccc2c(c1)CCC1C2CC[C@@]2(C)C1CC[C@@H]2OC(C)=O (some centres undefined),normalized growth,"locus YAL021C, strain ccr4, stronger effect = lower value",1.01
same,normalized growth,"locus YAL026C, strain drs2, stronger effect = lower value",0.984
same,normalized growth,"locus YAL030W, strain snc1, stronger effect = lower value",0.984
same,normalized growth,"locus YBL061C, strain skt5, stronger effect = lower value",0.977
same,normalized growth,"locus YBR009C, strain hhf1, stronger effect = lower value",0.969
same,normalized growth,"locus YBR021W, strain FUR4, stronger effect = lower value",0.955
same,normalized growth,"locus YBR023C, strain chs3, stronger effect = lower value",0.957
same,normalized growth,"locus YBR171W, strain sec66, stronger effect = lower value",0.921
same,normalized growth,"locus YBR229C, strain ROT2, stronger effect = lower value",0.94
same,normalized growth,"locus YBR231C, strain swc5, stronger effect = lower value",1.02
same,normalized growth,"locus YBR279W, strain paf1, stronger effect = lower value",1.02
same,normalized growth,"locus YCL011C, strain gbp2, stronger effect = lower value",0.991
same,normalized growth,"locus YCL016C, strain dcc1, stronger effect = lower value",0.991
same,normalized growth,"locus YCL029C, strain bik1, stronger effect = lower value",0.972
same,normalized growth,"locus YCL069W, strain vba3, stronger effect = lower value",0.989
same,normalized growth,"locus YCR088W, strain abp1, stronger effect = lower value",0.978
same,normalized growth,"locus YDL005C, strain med2, stronger effect = lower value",1
same,normalized growth,"locus YDL035C, strain GPR1, stronger effect = lower value",0.971
same,normalized growth,"locus YDL040C, strain nat1, stronger effect = lower value",0.994
same,normalized growth,"locus YDL074C, strain BRE1, stronger effect = lower value",0.872
same,normalized growth,"locus YDL101C, strain DUN1, stronger effect = lower value",0.969
same,normalized growth,"locus YDL134C, strain PPH21, stronger effect = lower value",0.985
same,normalized growth,"locus YDL185W, strain tfp1, stronger effect = lower value",0.983
same,normalized growth,"locus YDL192W, strain arf1, stronger effect = lower value",0.984
same,normalized growth,"locus YDR001C, strain nth1, stronger effect = lower value",0.983
same,normalized growth,"locus YDR069C, strain doa4, stronger effect = lower value",0.983
same,normalized growth,"locus YDR101C, strain arx1, stronger effect = lower value",0.967
same,normalized growth,"locus YDR137W, strain rgp1, stronger effect = lower value",0.841 (active)
same,normalized growth,"locus YDR159W, strain sac3, stronger effect = lower value",0.924
same,normalized growth,"locus YDR162C, strain NBP2, stronger effect = lower value",0.969
same,normalized growth,"locus YDR195W, strain ref2",1.08
same,normalized growth,"locus YDR297W, strain sur2, stronger effect = lower value",0.988
same,normalized growth,"locus YDR318W, strain mcm21, stronger effect = lower value",0.971
same,normalized growth,"locus YDR334W, strain swr1, stronger effect = lower value",0.994
same,normalized growth,"locus YDR335W, strain msn5, stronger effect = lower value",1.03
same,normalized growth,"locus YDR388W, stronger effect = lower value",0.979
same,normalized growth,"locus YDR392W, strain spt3, stronger effect = lower value",0.674 (active)
same,normalized growth,"locus YDR502C, strain sam2, stronger effect = lower value",0.969
same,normalized growth,"locus YEL003W, strain gim4, stronger effect = lower value",0.973
same,normalized growth,"locus YEL037C, strain rad23, stronger effect = lower value",0.992
same,normalized growth,"locus YEL061C, strain CIN8 (second series), stronger effect = lower value",0.992
same,normalized growth,"locus YEL061C, strain CIN8, stronger effect = lower value",0.964
same,normalized growth,"locus YER015W, strain faa2, stronger effect = lower value",1
same,normalized growth,"locus YER016W, strain bim1, stronger effect = lower value",1
same,normalized growth,"locus YER110C, stronger effect = lower value",0.984
same,normalized growth,"locus YER111C, strain swi4, stronger effect = lower value",0.986
same,normalized growth,"locus YER155C, strain BEM2 (second series), stronger effect = lower value",0.951
same,normalized growth,"locus YER155C, strain BEM2, stronger effect = lower value",0.973
same,normalized growth,"locus YER167W, strain BCK2, stronger effect = lower value",0.971
same,normalized growth,"locus YFR010W, strain ubp6, stronger effect = lower value",1
same,normalized growth,"locus YGL078C, strain dbp3, stronger effect = lower value",0.98
same,normalized growth,"locus YGL086W, strain mad1, stronger effect = lower value",0.958
same,normalized growth,"locus YGL167C, strain pmr1, stronger effect = lower value",0.973
same,normalized growth,"locus YGL173C, strain kem1, stronger effect = lower value",0.987
same,normalized growth,"locus YGL227W, strain vid30, stronger effect = lower value",0.989
same,normalized growth,"locus YGL240W, strain doc1, stronger effect = lower value",0.993
same,normalized growth,"locus YGL248W, strain PDE1, stronger effect = lower value",0.94
same,normalized growth,"locus YGL253W, strain hxk2, stronger effect = lower value",1.01
same,normalized growth,"locus YGR078C, strain PAC10, stronger effect = lower value",0.943
same,normalized growth,"locus YGR135W, strain pre9, stronger effect = lower value",0.986
same,normalized growth,"locus YGR229C, strain SMI1, stronger effect = lower value",0.954
same,normalized growth,"locus YGR252W, strain gcn5, stronger effect = lower value",0.947
same,normalized growth,"locus YHR013C, strain ard1, stronger effect = lower value",1.02
same,normalized growth,"locus YHR027C, strain rpn1, stronger effect = lower value",0.995
same,normalized growth,"locus YHR030C, strain SLT2, stronger effect = lower value",0.988 and 0.952
same,normalized growth,"locus YHR079C, strain IRE1 (second series), stronger effect = lower value",0.977
same,normalized growth,"locus YHR079C, strain IRE1, stronger effect = lower value",0.937
same,normalized growth,"locus YHR094C, strain hxt1, stronger effect = lower value",0.978
same,normalized growth,"locus YHR129C, strain ARP1, stronger effect = lower value",0.982
same,normalized growth,"locus YHR142W, strain chs7, stronger effect = lower value",0.953
same,normalized growth,"locus YHR200W, strain rpn10, stronger effect = lower value",0.963
same,normalized growth,"locus YIL066C, strain RNR3, stronger effect = lower value",0.948
same,normalized growth,"locus YIL073C, strain SPO22, stronger effect = lower value",0.97
same,normalized growth,"locus YIL125W, strain kgd1, stronger effect = lower value",0.966
same,normalized growth,"locus YIR030C, strain dcg1, stronger effect = lower value",0.981
same,normalized growth,"locus YJL092W, strain hpr5, stronger effect = lower value",0.975
same,normalized growth,"locus YJL095W, strain BCK1 (second series), stronger effect = lower value",0.973
same,normalized growth,"locus YJL095W, strain BCK1, stronger effect = lower value",0.926 and 0.951
same,normalized growth,"locus YJL115W, strain asf1, stronger effect = lower value",0.997
same,normalized growth,"locus YJL129C, strain trk1, stronger effect = lower value",0.886
same,normalized growth,"locus YJL134W, strain LCB3, stronger effect = lower value",0.978
same,normalized growth,"locus YJL154C, strain vps35, stronger effect = lower value",0.995
same,normalized growth,"locus YJL164C, strain tpk1, stronger effect = lower value",0.958
same,normalized growth,"locus YJL166W, strain qcr8, stronger effect = lower value",0.988
same,normalized growth,"locus YJL168C, strain set2, stronger effect = lower value",0.963
same,normalized growth,"locus YJL187C, strain SWE1 (second series), stronger effect = lower value",0.956
same,normalized growth,"locus YJL187C, strain SWE1, stronger effect = lower value",0.979
same,normalized growth,"locus YJR043C, strain POL32, stronger effect = lower value",0.976
same,normalized growth,"locus YJR066W, strain TOR1, stronger effect = lower value",0.956
